Assay outcomes: PubChem BioAssay, National Center for Advancing Translational Sciences (NCATS)
DT40 TDP1 CPT: DT40-hTDP1 cell growth loss with CPT; Potency, µM (top dose mostly 46.2 µM), for the others: top-dose activity change, negative = growth inhibition, actives largely listed as inhibitors; chicken DT40 Tdp1-/-;hTDP1 cells + 20 nM CPT, ATP luminescence, 48 h; actives 12% (n = 420,000); further: potency means the concentration at half of the fitted maximal effect; nearly all actives have a fitted effect of over 55% in size
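Cell growth measured by CellTiter-Glo luminescence after a minimum 48 h, 37 C compound exposure with 20 nM CPT in Tdp1-knockout DT40 cells stably expressing hTDP1, seeded 400/well; qHTS titration format.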
DT40 TDP1 no CPT: qHTS for Inhibitors of human tyrosyl-DNA phosphodiesterase 1 (TDP1): qHTS in cells in absence of CPT; DT40 Tdp1-/- hTDP1 cells, no CPT, ATP luminescence, 48 h; Potency, µM (top dose mostly 46.2 µM), without a hit: at the top dose activity change, negative = growth inhibition, actives largely listed as inhibitors; actives 15% (n = 420,000); AID 686978, 2013; further: potency means the concentration at half of the fitted maximal effect; nearly all actives have a fitted effect of over 55% in size
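Compound effects on proliferation are scored in DT40 Tdp1-/-;hTDP1 cells in the absence of CPT. ATP levels (CellTiter-Glo luminescence) are recorded after a ≥48 hr, 37 °C incubation.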
IL1B secr inh: blocks inflammasome-driven IL-1 beta release. THP-1 LPS/ATP IL-1B secretion, AlphaLISA, 16 h; hits give low values. activity change, % at 57.5 µM. actives 4.7% (n = 360,000). AID 743279; in the data active means activity change below about -50%; inconclusive means mostly about -30% to -49%
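Secreted IL-1B measured by AlphaLISA bead assay after 16 h compound exposure of THP-1 cells; compounds (final up to 57.5 uM) added 1 h before LPS (250 ng/mL) and ATP (1.25 mM) stimulation; lower signal means less secretion.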
HT1080-NT tox: kills 2HG-producing HT-1080-NT fibrosarcoma cells; actives 1.6% (n = 360,000); Potency, µM (highest dose often 46.1 µM), for the others: at the highest dose activity, negative = less viability, usual class: cytotoxic; HT-1080-NT fibrosarcoma viability, CellTiter-Glo ATP luminescence, 48 h; AID 686970;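 further: NT is the 2HG producing partner of a matched IDH1 knockdown line; potency means the concentration at half of the fitted maximal effect; 0% = DMSO-treated cells and -100% = media-only wells without cells; nearly all actives have a fitted effect of over 55% in size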
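HT-1080-NT fibrosarcoma cells (2HG-overproducing), 750 cells/well in RPMI with 5% FBS, dosed after 2 h and incubated 48 h at 37C. CellTiter-Glo luminescence normalized to DMSO and no-cell wells; concentration-response curves fitted and classed.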
ELG1 repair inh: inhibitors of ELG1-dependent DNA repair in HEK293T cells; HEK293T ELG1-luciferase reporter, luminescence, 16 h; DNA damage induced by 5-fluorouridine; Potency, µM (titrated, usually from 46.1 µM), for inactives: at the top dose activity change, negative = inhibition, most hits filed as inhibitors; actives 2.3% (n = 330,000); further: potency means the concentration at half of the fitted maximal effect; nearly all actives have a fitted effect of over 55% in size
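Luminescence from the luciferase reporter, measured 30 min after ONE-Glo reagent at room temperature, was the read-out. Beforehand, 2,000 cells per well were exposed for 16 hr at 37 °C to 5-fluorouridine together with compound or vehicle.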
HT1080 IDH1KD tx: toxicity to HT-1080 IDH1 knockdown cells (counter line); Potency, µM (doses to about 46.1 µM), inactives show top-dose activity, negative = toxicity, usual class: cytotoxic; HT-1080 IDH1 knockdown viability, ATP luminescence, 48 h; actives 2% (n = 360,000);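 further: potency means the concentration at half of the fitted maximal effect; 0% = DMSO wells and -100% = cell-free medium wells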
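IDH1KD HT-1080 cells, 750/well, RPMI + 5% FBS; compound pinned after 2 h settling; 48 h, 37 °C; CellTiter-Glo luminescence; % activity normalised to DMSO and no-cell wells; curves fitted, classed by r2 and efficacy.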
* marks the source's active call; other numbers are inactive results; ? = inconclusive; · = no result given; [ ] = dose if it differs, or a comment. Compounds with a hit are over-represented: about 19% of the library has one in this group of screens. Unless noted, the call rests on the fitted dose curve; in most records, active means well fitted curve in the direction sought with a large enough effect; inconclusive means small, poorly fitted or top-dose-only effect, or another doubt; inactive means no such curve, though single readings can be large; an effect the other way counts as inactive or inconclusive. Unless noted, on the % scale 0 is the no-effect control and ±100 the full control effect.

SMILES	DT40 TDP1 CPT	DT40 TDP1 no CPT	IL1B secr inh	HT1080-NT tox	ELG1 repair inh	HT1080 IDH1KD tx
Cc1cc(Br)ccc1NC(=O)CSc1c2c(nc3ccccc13)CCC2	15µM*	12µM*	·	·	·	·
CNC(=O)CSc1nnc(-c2ccco2)n1-c1cccc(OC)c1	-9%	12%	-20	0%	11%	-5%
COc1ccc(CCNC(=S)Nc2ccc(OC)cc2)cc1	?	?	2	5%	4%	10%
CC(C)N1C(=O)/C(=C/c2nc3ccccc3c(=O)n2-c2ccccc2)c2ccccc21	21µM*	23µM*	-96*	-29%	21µM*	?
Clc1ccc2nc(-c3ccco3)c(Cc3ccsc3)n2c1	?	?	-15	?	·	?
COc1ccc(-c2cn3c(n2)sc2cc(C(=O)Nc4ccc(C)c(C)c4)ccc23)cc1	-28%	?	·	·	·	·
CS(=O)(=O)c1ccc(Cl)c(NC(=O)CSc2nnc(C3CC3)n2C2CC2)c1	11%	3%	15	1%	-6%	4%
CC(C)(C)NC(=O)C(c1ccc(-c2ccccc2)cc1)n1c(=O)c(-c2cc3ccccc3[nH]2)nc2ccccc21 (stereo not drawn)	?	15µM*	91	2%	·	-16%
COC(=O)C1=C(C(=O)OC)[C@@H]2N(Cc3ccccc3)c3ccccc3[C@@]23C[C@@H](C(=O)OC)N(C(C)=O)C3=N1	?	?	26	3%	-9%	7%
Cc1nc2c(sc3nc4c(cc32)COC(C)(C)C4)c(=O)o1	-18%	-20%	-8	6%	1%	17%
CCOc1cc(O)c(-c2[nH]ncc2-c2nc(C)cs2)cc1CC	23µM*	21µM*	5	-18%	?	-28%
CCCC(=O)Nc1nnc(SCc2cc(=O)n3cccc(C)c3n2)s1	-5%	-24%	·	·	·	·
Cc1ccc(C(=O)N(CC(=O)NC2CCCC2)c2ccccc2F)s1	-21%	?	-6	11%	·	3%
CCCn1cnnc1CNC(=O)[C@H]1O[C@@H](n2cnc3c(N)ncnc32)[C@H](O)[C@@H]1O	11%	7%	13	19%	·	12%
COCCNC(=O)C1CCCN(C(=O)c2cc(-c3ccccc3)cs2)CC1 (stereo not drawn)	-19%	-16%	18	21%	·	8%
Cc1nn(-c2ccccc2)c(-n2cccc2)c1C(=O)NCCc1ccc(Cl)cc1	21µM*	?	·	·	·	·
CCOC(=O)C1=C(COC(=O)/C=C/c2ccc(OC)cc2OC)NC(=O)NC1C (stereo not drawn)	?	15µM*	?	5%	?	5%
O=C1NC2(CCCC2)C(=O)N1CC(=O)N(Cc1ccccc1)c1ccccc1	-14%	?	0	-1%	-2%	14%
COc1ccc(-n2ccn(Cc3ccc(C)cc3)c(=O)c2=O)cc1OC	-6%	0%	·	·	·	·
COc1ccc(NS(=O)(=O)c2ccc3oc(=O)c4[nH]c(=O)c(=O)n(C)c4c3c2)cc1	?	?	28	8%	0%	6%
O=C(c1cc(-c2ccccc2O)on1)N1CCCCCC1	2%	-17%	-8	10%	?	2%
Cn1cc(S(=O)(=O)NC[C@H]2O[C@@H](n3cnc4c(N)ncnc43)[C@H](O)[C@@H]2O)cn1	2%	-4%	17	-1%	?	4%
O=C(Nc1ccc(-n2cccn2)cc1)C1CCCCN1Cc1cccc2c1OCO2 (stereo not drawn)	6.5µM*	4.6µM*	28	?	8.2µM*	?
Cc1ccc(NC(=O)CC2(CC(=O)O)CCCC2)c(C)c1	13%	-1%	52	20%	4%	2%
COc1cccc(N2CCN(C(=O)c3ccc(CSc4nc5ccncc5[nH]4)cc3)CC2)c1	18µM*	18µM*	18	-11%	?	-13%
SMILES	DT40 TDP1 CPT	DT40 TDP1 no CPT	IL1B secr inh	HT1080-NT tox	ELG1 repair inh	HT1080 IDH1KD tx
CCN(CC)C(=O)c1ncn(Cc2ccccc2)c1C(=O)N(CC)CC	10%	21%	20	0%	12%	0%
COCCNC(=O)CSc1nnc2[nH]c(=O)cc(C)n12	28%	-12%	·	·	·	·
O=C(Nc1nnc(C2CC2)o1)c1ccc(S(=O)(=O)N2CCCCC2)cc1	?	?	-69*	-15%	17%	-29%
CCCCN(C=O)c1c(CC)nc2c(OCc3ccc(C(F)(F)F)cc3)cccn12	12µM*	12µM*	-65*	?	·	?
C[C@H]1CN=C(N(C)C)N1CC1CCC(C(C)(C)C)CC1 (stereo partly drawn)	13µM*	12µM*	-8	?	-19%	?
C=CCn1cnc2scc(-c3ccc(C)c(C)c3)c2c1=O	-17%	?	-7	-6%	-3%	-3%
Nc1nc(N)c(C=Nc2ccc(Br)cc2)c(Nc2ccc(Br)cc2)n1	15µM*	13µM*	?	-1%	-1%	1%
CCCN1CCN(C(=O)CCCn2c(C)c3cnn(-c4ccccc4)c(=O)c3c2C)CC1	-21%	1%	-22	-4%	-10%	2%
O=C(Nc1c[nH]c(=O)[nH]c1=O)c1cc([N+](=O)[O-])cc([N+](=O)[O-])c1	-2%	1%	-5	-16%	14%	-7%
COc1ccc(-c2coc3c(C(=O)NCc4cccs4)cccc23)c(C)c1	23µM*	18µM*	-53*	?	·	?
Cn1c(=O)[nH]c(=O)c2c1nc(N1CCCCCC1)n2Cc1cccc2ccccc12	-21%	16µM*	-14	12%	-7%	12%
Cc1ccc(N2CCN(C(=O)c3nn(C)c4c3CSc3ccccc3-4)CC2C)cc1 (stereo not drawn)	23µM*	?	·	·	·	·
Cn1cc([N+](=O)[O-])c(C(=O)Nc2ccc(C(=O)N3CCCCC3)cc2)n1	-4%	0%	·	?	2%	23µM*
CCN(CC)C(=O)C1=C(C)N(Cc2ccccc2)C(=O)C(CC(=O)NC2CCCCC2)C1 (stereo not drawn)	-23%	-22%	7	9%	·	8%
COc1ccc(S(=O)(=O)Nc2cc(S(=O)(=O)c3ccccc3)c(O)c(C)c2C)cc1	-22%	-25%	·	·	·	·
Cc1ccc(OCc2nc(-c3ccccn3)n[nH]2)cc1	3.3µM*	4.6µM*	47	-10%	?	-15%
C=CCc1cccc2cc(C(=O)N3CCN(C(=O)c4ccccc4)CC3)c(=O)oc12	-2%	-27%	-7	-14%	7%	4%
CCOC(=O)C1(CCOc2ccccc2)CCN(Cc2cnc(C)[nH]2)CC1	2%	?	-94*	-11%	-9%	-11%
CC(NC(=S)Nc1ccc(F)cc1)c1ccccc1 (stereo not drawn)	-3%	?	4	-6%	-19%	2%
